SKKanGAS inh – blocks kanamycin growth of S. pyogenes SKKanGAS strain | inhibition, % at 7.5 µM | BacTiter-Glo, 6 h | 1.3% of 300,000 active;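 active = mean replicate score, as percent of positive control median, at least 50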;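 also: strain carries kanamycin resistance gene driven by streptokinase promoter and grows in 40 µg/ml kanamycin; loss of luminescence reflects streptokinase promoter inhibition or plain growth inhibition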
tim10-1 inh – tim10-1 yeast growth inhibition; S. cerevisiae tim10-1 ts strain growth, BacTiter-Glo, 24 h; inhibition, % at 20 µM; 2.2% of 330,000 active; AID 463190;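 active = inhibition of at least 40%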;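 also: mutant grown at 25 °C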
PfHsp90 yeast 2 – growth inhibition of yeast expressing Plasmodium Hsp90; 0.32% of 310,000 active; S. cerevisiae expressing PfHsp90, BacTiter-Glo ATP, 48 h; yeast lacking PDR1 and PDR3 efflux regulators; inhibition, % at 9.4 µM;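 active = every replicate shows inhibition above about 80%, whatever the replicate mean, limit read from the data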
TIM10 inh – inhibits growth of TIM10 yeast strain; inhibition, % at 10 µM; S. cerevisiae TIM10 strain growth, BacTiter-Glo luminescence, 24 h; 1.4% of 330,000 active;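 active = inhibition of 40% or more at the single tested concentration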;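 also: wild-type TIM10 isogenic control strain grown at permissive 25 °C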
tim23-1 inh – inhibits growth of tim23-1 mutant yeast; S. cerevisiae tim23-1 growth, BacTiter-Glo luminescence, 24 h; inhibition, % at 20 µM; 1.3% of 330,000 active; AID 463212;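 active = growth inhibition of the mutant yeast at or above 50%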;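 also: temperature-sensitive mutant grown at 25 °C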
ATG4B inh – inhibitors of human ATG4B cysteine protease. AID 504462. Q9Y4P1. inhibition, % at 8.33 µM. ATG4B cleavage of LC3-PLA2, NBD-HPC fluorescence, 1 h. 0.51% of 340,000 active; in the data active = inhibition above about 40%
Target sequence (Q9Y4P1 whole entry, looked up): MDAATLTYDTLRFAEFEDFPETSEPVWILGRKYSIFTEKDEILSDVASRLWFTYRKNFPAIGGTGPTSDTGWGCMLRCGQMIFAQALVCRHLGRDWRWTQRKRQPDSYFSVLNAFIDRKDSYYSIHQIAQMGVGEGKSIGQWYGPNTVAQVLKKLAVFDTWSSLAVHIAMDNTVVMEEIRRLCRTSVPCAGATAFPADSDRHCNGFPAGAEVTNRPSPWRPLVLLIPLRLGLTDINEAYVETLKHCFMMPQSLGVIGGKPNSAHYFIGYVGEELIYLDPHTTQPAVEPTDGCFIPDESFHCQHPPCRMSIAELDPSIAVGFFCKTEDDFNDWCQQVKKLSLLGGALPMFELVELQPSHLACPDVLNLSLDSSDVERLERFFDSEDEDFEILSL
Each line names hits and unclear results; the compound was inactive in the other large screens. This is a sample that favours compounds with a hit; in the whole collection about 4.7% have one here.

COc1cccc(Nc2ncnc3c2cnn3-c2cccc(C)c2)c1	none (no result: PfHsp90 yeast 2)
Oc1c(C(Nc2ccccn2)c2ccccn2)ccc2cccnc12 (stereo not given)	SKKanGAS inh 72
CCOP(=O)(OCC)C(Nc1cccc([N+](=O)[O-])c1)c1ccc(OC)cc1 (stereo not given)	none (no result: PfHsp90 yeast 2)
Nc1[nH]n2c(=O)cc(-c3ccccc3)nc2c1N=Nc1ccc2c(c1)OCO2	SKKanGAS inh 56 (no result: PfHsp90 yeast 2, ATG4B inh)
COc1ccc(-c2csc(Nc3ccc(S(=O)(=O)Nc4cc(C)on4)cc3)n2)cc1C	SKKanGAS inh 68
COc1cc(NC(=O)C2CCC(CNc3c(N4CCC(C)CC4)c(=O)c3=O)CC2)cc(OC)c1 (stereo not given)	none
O=C(O)C1Nc2c(O)cccc2C2C=CCC12 (stereo not given)	none (no result: SKKanGAS inh)
CCn1c(CNC(=O)Cc2ccc(OC)cc2)nnc1SCC(=O)c1ccccc1	none (no result: SKKanGAS inh, tim10-1 inh, TIM10 inh, tim23-1 inh)
CCCCCCc1cc2cc(C(=O)OCC)c(=O)oc2cc1O	SKKanGAS inh 56
O=C(Nc1nnc(C2=COCCO2)o1)c1cccc(F)c1	SKKanGAS inh 63.0
O=C(c1cc(=O)c2ccccc2o1)N1CCN(c2ccccc2F)CC1	none
CCOc1ccc(/C(O)=C2/C(=O)C(=O)N(c3ccccn3)C2c2ccc(Cl)cc2)c(C)c1 (stereo not given)	SKKanGAS inh 64.3 (no result: tim10-1 inh, TIM10 inh, tim23-1 inh)
O=C1C=CC(=O)N1c1ccc(OC(F)F)cc1	PfHsp90 yeast 2 127 (no result: SKKanGAS inh, tim10-1 inh, TIM10 inh, tim23-1 inh)
CCCCc1ccc(NC(=O)Nc2cnccn2)cc1	none
CC1CCN(S(=O)(=O)c2ccc3c(ccn3CCC(=O)NC(C)C)c2)CC1	none
Cc1cc2c(=O)n(NC(N)=O)c(C)nc2s1	none (no result: SKKanGAS inh)
CC(C)(C)c1ccc(C(=O)Nc2nnc(C3=COCCO3)o2)cc1	SKKanGAS inh 80.3
O=c1cc(N=Nc2ccc(Cl)cc2)[nH]c(=O)[nH]1	SKKanGAS inh 97 (no result: tim10-1 inh, TIM10 inh, tim23-1 inh)
CSc1nc(C)c2c(n1)N(c1cccc(C)c1)CC2	none
O=c1[nH]c(-c2ccccn2)nc2sc(-c3ccccc3)cc12	SKKanGAS inh 95.8 (no result: tim10-1 inh, TIM10 inh, tim23-1 inh)
Nc1ccn(Cc2ccccc2)n1	none (no result: PfHsp90 yeast 2)
COc1ccc(OC)c(CCNC(=O)Cn2cccc2C(=O)c2ccccc2)c1	none
O=C(CNC(=S)N(Cc1ccccc1)Cc1cccnc1)NCCc1ccccc1	none
C/C(=N\NC(=O)C1CC1)c1ccc(Cl)c(Cl)c1	none
CN(CC(=O)Nc1cccc(F)c1)C(=O)c1cn(-c2ccccc2)nc1-c1ccc(Cl)cc1	PfHsp90 yeast 2 98 (no result: SKKanGAS inh)
COc1ccccc1NS(=O)(=O)c1cccc(NC(=O)Nc2ccccc2)c1	none
CCC1C(=NO)C(CC)C(c2ccccc2)NC1c1ccccc1 (stereo not given)	SKKanGAS inh 58
CCOC(=O)c1sc(NC(=O)c2cc(-c3ccccc3C)nc3ccccc23)c(C#N)c1C	SKKanGAS inh 51
O=C(C(=O)N1CCOCC1)c1cn(CC(=O)N2CCc3ccccc3C2)c2ccccc12	none (no result: PfHsp90 yeast 2)
CCC(C)COC(=O)C(C#N)c1nc2ccccc2nc1N1CCCCC1 (stereo not given)	SKKanGAS inh 52.8 (no result: PfHsp90 yeast 2)
CCn1cc(C(=O)O)c(=O)c2cc(F)c(N3CCN(S(=O)(=O)c4ccc(NC(C)=O)cc4)CC3)cc21	SKKanGAS inh 53
CC1CCN(CCOc2ccccc2-c2ccccc2)CC1	none
COc1cc(/C=N/NC(=O)c2cncc(Br)c2)cc([N+](=O)[O-])c1O	SKKanGAS inh 108
Cn1c(=O)c2c(nc(CN3CCN(C(=O)c4ccco4)CC3)n2CC(N)=O)n(C)c1=O	none
CCOC(=O)CN=C/C(C(=O)Nc1nccs1)=C(/C)O	none
CC(=O)Nc1ccc(NC(=O)Cn2c(=O)n(-c3ccc(F)cc3)c(=O)c3oc4ccccc4c32)cc1	none
Cc1nn(-c2ccccc2)nc1C(=O)c1c(C)[nH]n(-c2ccccc2)c1=O	SKKanGAS inh 61
O=C(N(Cc1ccccc1)c1ccccn1)C12CC3CC(CC(C3)C1)C2	none (no result: PfHsp90 yeast 2)
Cc1ccc(NC(=O)c2cc(N3C(=O)C=CC3=O)ccc2Cl)cc1C	PfHsp90 yeast 2 110
c1ccc(CSC2=NNC(c3ccccn3)S2)cc1 (stereo not given)	SKKanGAS inh 83
O=C(O)CCCNc1cc(N2CCN(C(=O)c3ccco3)CC2)c2noc3c2c1C(=O)c1ccccc1-3	SKKanGAS inh 51.7
CC(C)Cn1nc(NS(=O)(=O)c2ccccc2)c2cc3ccccc3nc21	none
CCOc1ccccc1C=C1SC(=S)N(CC)C1=O	none (no result: SKKanGAS inh, tim10-1 inh, TIM10 inh, tim23-1 inh)
O=C(N/N=C/c1cc(Cl)c(O)c(Cl)c1)c1cc2c(ccc3ccccc32)o1	PfHsp90 yeast 2 95
Cc1ccc(/C=N\NC(=O)C2COc3cc4ccccc4cc3O2)o1 (stereo not given)	none
CC(C)/C=C/C(=O)N1CCC(N2CCC(C(=O)NCc3ccccn3)CC2)CC1	none
Cc1ccc(NC(=O)c2ccccc2NS(=O)(=O)c2ccc(F)cc2)cc1S(=O)(=O)N1CCCCC1	SKKanGAS inh 60
Cc1nn2c(COc3ccc(NC(=O)C(C)C)cc3)nnc2c2ccccc12	SKKanGAS inh 102
CCc1cc2c(=O)n(Cc3ccco3)c(SCc3c(C)noc3C)nc2s1	SKKanGAS inh 99
CCCCc1nc2cc(C(=O)N3CCCC(OCCC)C3)ccc2o1 (stereo not given)	none
Cc1ccc(NC(=O)c2cc(-n3cnnc3)ccc2Cl)cc1	none (no result: PfHsp90 yeast 2)
COc1ccc2occ(C(=O)c3ccc(N)cc3)c2c1	none
Cc1nnc(SCC2=C(C(=O)O)N3C(=O)C(NC(=O)c4cccc(F)c4F)C3SC2)s1 (stereo not given)	SKKanGAS inh 120.3
COc1ccc(C(Nc2cc(C)ccn2)c2ccc3ccc(C)nc3c2O)cc1 (stereo not given)	SKKanGAS inh 61
COc1ccc(OC)c(NC(=O)C(CC(C)C)NC(=O)C2CCCCC2)c1 (stereo not given)	none
CCOC(=O)c1sc2nc(Cc3ccc(Cl)cc3)[nH]c(=S)c2c1C	SKKanGAS inh 58
COc1ccc(CN2CC(C(=O)NCCCN3CCOCC3)CC2=O)cc1 (stereo not given)	none
Fc1ccc(CCNC(=S)Nc2ccc(F)cc2)cc1	none
Cc1ccc(N2C(=O)C3C4C=CC(CNC(=S)Nc5ccc(F)cc5)(O4)C3C2=O)cc1 (stereo not given)	PfHsp90 yeast 2 103
CC1(C)N=C(N)N=C(N)N1c1ccc(Oc2ccc(Cl)cc2)c(Cl)c1	SKKanGAS inh 93.9
CCn1c(=O)cc(OCC(=O)N2CCc3ccccc32)c2ccccc21	none (no result: SKKanGAS inh, tim10-1 inh, PfHsp90 yeast 2, TIM10 inh, tim23-1 inh)
CCN1CCN(C(=O)/C=C/c2ccc(C)o2)CC1	none
O=C(Nc1nnc(SCc2ccccc2Cl)s1)C1COc2ccccc2O1 (stereo not given)	SKKanGAS inh 68.7
O=c1cc(O)nc(SCc2ccc(Cl)cc2)[nH]1	SKKanGAS inh 103.8 (no result: PfHsp90 yeast 2)
C=CC(C)(C)c1c2occc2c(O)c2ccc(=O)oc12	none (no result: SKKanGAS inh)
C=CCN1C=CC(=C/C=C(/C#N)C(=O)OCC)C=C1	none
Nc1ccn([C@H]2CC[C@@H](CO)O2)c(=O)n1	none
O=C(Nc1ccccc1)C(Cl)C(=O)c1ccccc1 (stereo not given)	PfHsp90 yeast 2 106.4
COc1cc(C=NO)nc(-c2ccccn2)c1	PfHsp90 yeast 2 97.8 (no result: SKKanGAS inh, tim10-1 inh, TIM10 inh, tim23-1 inh)
